Source: PubChem BioAssay (NCI)
This is part of a sample that, as a whole, favours compounds with a hit. Of some 83,000 tested, about 20% had one in any assay.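 Step 1: grow cells in 96-well plates. Step 2: add test compound at a single concentration. Step 3: incubate 48 h. Step 4: record percent growth.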 Unmarked numbers belong to inactive results. Activity calls are given as the source filed them. Rule for the calls: active = growth percent below 10; inactive = the rest.

Key:
Assay in all cases: NCI-60 one-dose screen, 48 h (100 = growth as untreated, 0 = no growth, -100 = all killed)
Settings in all cases: 10 µM unless noted
NCI-H23 lung = test system: NCI-H23 lung
NCI-H226 lung = test system: NCI-H226 lung
NCI-H322M lung = test system: NCI-H322M lung
HOP-62 NSCLC = test system: HOP-62 NSCLC
NCI-H460 lung = test system: NCI-H460 lung
NCI-H522 lung = test system: NCI-H522 lung
A549/ATCC NSCLC = test system: A549/ATCC NSCLC
786-0 renal = test system: 786-0 renal
COLO 205 colon = test system: COLO 205 colon
DU-145 prostate = test system: DU-145 prostate
K-562 leukemia = test system: K-562 leukemia
MALME-3M melanoma = test system: MALME-3M melanoma
MDA-MB-231 breast = test system: MDA-MB-231 breast
RXF 393 renal = test system: RXF 393 renal
SF-268 CNS = test system: SF-268 CNS
SF-295 CNS = test system: SF-295 CNS
SF-539 CNS = test system: SF-539 CNS
UACC-257 melanoma = test system: UACC-257 melanoma
M14 melanoma = test system: M14 melanoma
HOP-92 NSCLC = test system: HOP-92 NSCLC

Structure (SMILES) | growth (NCI-H23 lung) | growth (NCI-H226 lung) | growth (NCI-H322M lung) | growth (HOP-62 NSCLC) | growth (NCI-H460 lung) | growth (NCI-H522 lung) | growth (A549/ATCC NSCLC) | growth (786-0 renal) | growth (COLO 205 colon) | growth (DU-145 prostate) | growth (K-562 leukemia) | growth (MALME-3M melanoma) | growth (MDA-MB-231 breast) | growth (RXF 393 renal) | growth (SF-268 CNS) | growth (SF-295 CNS) | growth (SF-539 CNS) | growth (UACC-257 melanoma) | growth (M14 melanoma) | growth (HOP-92 NSCLC)
COC(=O)c1nc(=S)[nH]c(C(=O)OC)c1C(=O)c1ccc(Cl)c(Cl)c1 | 103% | 102% | 107% | 115% | 111% | 101% | 105% | 107% | 120% | 120% | 113% | 102% | 102% | 112% | 111% | 99.8% | 102% | 111% | 107% | 
S=C=Nc1ccc(N2CCOCC2)cc1 | 92.1% | 86% | 96.1% | 89.6% | 99.8% | 74.4% | 89.8% | 89.8% | 97.4% | 108% | 89.6% | 82.3% | 97.3% | 72.2% | 99.9% | 84.8% | 89.5% | 88.7% | 93% | 
CCC1CCCCN1C(=S)N/N=C(\C)c1ccccn1 (stereo not given) | 20.8% | 7.86% (active) | 8.13% (active) | 10.2% | -38.7% (active) | -18.6% (active) | 2.7% (active) | 11.3% | -37.5% (active) | 20.3% | 12.3% | -13.2% (active) | 21.5% | 0.202% (active) | 1.82% (active) | 13% |  | 0% (active) | 0.97% (active) | 
CC1(O)CCCCCC1 | 98.4% | 99.1% | 93.1% | 87.7% | 107% | 112% | 103% | 95.7% | 107% | 106% | 85.3% | 117% | 106% | 108% | 101% | 98.7% | 102% | 101% | 96.2% | 
O=C1C=CC(=O)c2c(O)c(CO)c(CO)c(O)c21 | 89.2% | 110% | 119% | 109% | 102% | 56.6% | 99.5% | 93.7% | 12% | 54.9% | 91.7% | 9.33% (active) | 89.6% | 98% | 111% | 95% | 104% | 94.4% | 14% | 
N#Cc1c2ccccc2nc2ccccc12 | 100% | 93.8% | 110% | 108% | 101% | 101% | 92.8% | 97.7% | 107% | 112% | 106% |  | 99.4% |  | 105% | 98.7% |  | 95.2% | 120% | 
CC[n+]1ccc(Nc2ccc(NC(=O)c3ccc(Nc4cc[n+](CC)c5ccc([N+](=O)[O-])cc45)cc3)cc2)cc1 | 81.8% | 92.8% | 96.8% | 92.8% | 77% | 65.7% | 66.1% | 101% | 69.8% | 91.9% | 48.2% | 40% | 114% | 97.9% | 86.1% | 59.3% | 94.5% | 56.2% | 83.7% | 
O=C(c1ccccc1)C(Br)C(Br)c1ccccc1 (stereo not given) | 104% | 109% | 121% | 103% | 103% |  | 99.2% |  | 6.72% (active) | 94.7% | 6.6% (active) | -3.62% (active) | 112% | 33.6% | 102% | 82.4% | 108% | 17.3% | 2.17% (active) | 46%
O=C1C=CC(=O)N1C1CCCCCCCCCCC1 | 89.9% | 82.9% | 95.3% | 101% | 106% | 7.03% (active) | 91.6% | 94.6% | 52.4% | 88.1% | -2.11% (active) | 72.9% | 99.8% | 64% | 100% | 90.8% | 98.5% | 66.6% | 80.8% | 
C/C=C/c1cc2c(c(=O)o1)C(=O)[C@@H](O)[C@H](C)O2 | 77.9% | 79.6% | 94.6% | 101% | 81.6% | -69% (active) | 97.2% | 78.4% | 35.6% | 27.6% | -4.98% (active) | 19.7% | 90.1% | 52.7% | 88.4% | 96.1% | 87.7% | 86.7% | -3.06% (active) | 
COc1ccc(C(OCC2OC(n3ccc(NC(=O)c4ccccc4)nc3=O)C(O)C2O)(c2ccccc2)c2ccccc2)cc1 (stereo not given) | 54.8% | 29.9% | 109% | 85.3% | 15.5% | 67.9% | 28.1% | 52.5% | 39.5% | 52.4% | 32.7% |  | 58.2% | 31% | 54.2% | 41.7% | 42.9% | 64.3% | 40.2% | 
COc1cc(NCc2ccc3nc(N)nc(N)c3c2C)cc(OC)c1OC (tested in a mixture with another compound) | 16.1% | 47.5% | 51.9% | 29.8% | 14.1% | 22.3% | 36.9% | 15.5% | 40.2% | 49.6% | 27.9% | 37.2% | 61.6% | 30.1% | 24.1% | 17.1% | 25.3% | 23.5% | 20.9% | 
CC(C)=CCCC(C)C1=C(O)C(=O)C(C)=CC1=O (stereo not given) | 97% | 94.8% | 112% | 125% | 124% | -55.5% (active) | 110% | 93.2% | 50.3% | 99.6% | -45.3% (active) | 69.3% | 40.5% | 58.5% | 93.7% | 120% | 96.3% | 120% | 107% | 
O=C(c1ccccc1)c1ccc(O)c2ncccc12 | 19.9% | 29.3% | 44.6% | 38.6% | 13.7% |  | 30.2% | 31.6% | 104% |  | 15% | 56.1% | 38.2% | 41.8% | 34.3% | 74.6% | 21.6% | 17.3% | 35.5% | 49.6%
O=C1/C(=C/c2ccccc2)CCC/C1=C\c1ccccc1 | 88% | 96% | 94.9% | 109% | 103% | 78.7% | 98.8% | 87.7% | 127% | 90% | 62% | 89.5% | 98.9% | 98% | 86.9% | 91.8% | 111% | 84.5% | 64% | 
O=C(O)c1cccc2cccc(-c3c4ccc(=O)c(O)c-4oc4c(O)c(O)ccc34)c12 | 89.3% | 95.5% | 97.2% |  | 100% | 90.9% | 96.4% | 98.8% | 111% | 98.2% | 70.6% | 102% | 83% | 94.4% | 92.8% | 103% | 89.4% | 110% | 92.5% | 93.8%
Oc1ccc2ccccc2c1N=Nc1ccccn1 | 42.6% | 19.1% | 47.8% | 30.1% | 17.4% |  | 53.5% | 7.32% (active) | 15.9% | 50.2% | 15.2% | 59.7% | 36.3% | 38.3% | 36% | 26.8% | 15.7% | 17.6% | 15.6% | 
